In test [1] the target is Cytochrome P450 2C19 (Homo sapiens) (UniProt P33261). The experiment in a line: qHTS Assay for Inhibitors and Substrates of Cytochrome P450 2C19 (AID 899). Also: nearly all actives have a fitted effect of over 60% in size. Also: potency is read from the fitted curve at half-maximal effect. The method, boiled down: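 Luminescence readout of luciferin formed from 10uM Luciferin-H EGE (KM level) by 5 nM CYP2C19 in 50mM KPO4. 60 min NADPH-driven reaction at 37C after 10 min compound preincubation; data scaled to 57uM ketoconazole inhibition.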
For orientation: In qHTS, concentration-response curves come from the screen itself.

Test [2] concerns Zika virus NS2B-NS3 protease (linked). The experiment in a line: 384 well plate NINDS AMC confirmatory qHTS for Zika virus inhibitors (AID 1347163). Also: nearly all actives have a fitted effect of over 50% in size. Also: potency is read from the fitted curve at half-maximal effect. The method, boiled down: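 Linked protease 5/30/60 nM final; cpds up to 1 mM final, ~15 min preinc. Substrate Ac-VKTGKR-AMC 30 microM final. RT, dark, 25 min; FI ex 355/em 460; normalized to no-enzyme/no-inhibitor ctrls.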
A short description of test [3]: Confirmation and Secondary Assay for Modulators of Hemoglobin Beta Chain Splicing at IVS2 654 locus (AID 910).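 Also: HeLa cells stably carrying EGFP split by mutant beta-globin IVS2-654 intron; per-well total GFP intensity by laser scanning cytometry after 2-day treatment.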 Summed up:
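Readout: per-well total peak green fluorescence (488 nm ex, 500–520 nm em) from objects 5–250 µm, reflecting correct splicing of an EGFP-654 reporter. Compounds were applied for 2 days at 37 °C to overnight-plated HeLa EGFP-654 cells; controls were DMSO and 500 nM IVS2-654 PNA.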

A short description of test [4]: Confirmation and Secondary Assay for Modulators of Hemoglobin Beta Chain Splicing at IVS2 705 locus (AID 930).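 Also: HeLa cells stably expressing the EGFP-705 splicing reporter; GFP fluorescence per well restored by corrected splicing of the IVS2-705 intron in EGFP.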 The method, boiled down:
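Stable HeLa line with EGFP disrupted by mutant beta-globin intron 2 (705). Overnight attachment, then 2 days of compound at 37C, 5% CO2. Signal: peak GFP intensity summed over objects 5-250 µm.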

A short description of test [5]: Confirmatory qHTS for VERO E6 Cytotoxicity Assay: Counterscreen for SARS-CoV-2 CPE Assay (AID 1508605; calls by dose curve; also: nearly all actives have a fitted effect of over 60% in size; also: potency is read from the fitted curve at half-maximal effect).
Test [6] is described as follows: Viability counterscreen for antagonist of constitutive androstane receptor (CAR) against the NCATS DSHEA and TCM libraries (AID 1794837).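 Also: compound exposure lasted 24 h before viability reading.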 Summed up:
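HepG2-CYP2B6-hCAR cells (2,500/well) were allowed to attach for 5 h, then exposed to compounds with 48 uM CITCO for 24 h at 37C. Viability was read by CellTiter-Fluor fluorescence after 1 h.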
Background: Counterscreens check selectivity or assay interference.

Test [7] is described as follows: Viability counterscreen for agonist of constitutive androstane receptor (CAR) against the NCATS DSHEA and TCM libraries (AID 1794838).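 Also: HepG2 cells with CYP2B6 reporter and hCAR plus 0.75 µM PK11195 antagonist.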 Summed up:
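HepG2-CYP2B6-hCAR cells (2,500/well) attached 5 h, then got compounds plus 0.75 uM PK11195 final. After 24 h at 37C, viability read by CellTiter-Fluor fluorescence (Ex/Em 405/540 nm).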

A short description of test [8]: HepG2 viability counterscreen (readout 2: ATP content) against the NCATS DSHEA and TCM libraries (AID 1794840).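 Also: HepG2 cells exposed to substances for about 24 h.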 The method, boiled down: (§1)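 HepG2 cells (1,000 cells/well) attached ~4 h, then treated ~24 h at 37C with substances. Protease activity read by GF-AFC (25 uM final, 30 min, Ex/Em 380/510 nm); ATP content then by CellTiter-Glo luminescence.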
A short description of test [9]: HepG2 viability counterscreen (readout 1: protease activity) against the NCATS DSHEA and TCM libraries (AID 1794841).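 Also: cells exposed to compounds for about 24 h before the protease read.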 The method, boiled down:
as §1

The nature of test [10]: S16 Schwann cell viability assay (CellTiter-Glo assay) (AID 624031). Also: nearly all actives have a fitted effect of over 70% in size. The method, boiled down: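 Native S16 Schwann cells (rat), serum-containing medium, overnight attachment then 24 h drug exposure at 37 °C/5% CO2. CellTiter-Glo ATP signal; normalized to cell-free and vehicle wells.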
(In general: ATP-based viability assays read luminescence as a measure of living cells.)

In test [11] the test system is CP191. As to the kind of experiment: qHTS profiling for inhibitors of Plasmodium falciparum proliferation (AID 504749). Also: nearly all actives have a fitted effect of over 60% in size. Also: potency is read from the fitted curve at half-maximal effect. The note with it: P. falciparum in erythrocytes, SYBR Green DNA, 72 h; series mostly up to 28.7 µM. The method, boiled down:
(§2)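 Three-day growth assay of blood-stage parasites in erythrocytes (0.3% parasitemia, 2.5% hematocrit) at 37 C, 5% CO2, quantified by SYBR Green DNA staining after overnight detergent lysis.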

Test [12] relates to CP260. Described as above. The note with it: P. falciparum in erythrocytes, SYBR Green DNA, 72 h; series mostly up to 28.7 µM. Summed up:
as §2

Test [13] has as its system CP291. Described as above. The note with it: P. falciparum in erythrocytes, SYBR Green DNA, 72 h; series mostly up to 28.7 µM. Summed up: as §2
Test [14] relates to CP297. The description is as above. As to conditions: P. falciparum in erythrocytes, SYBR Green DNA, 72 h; series mostly up to 28.7 µM. Summed up: as §2
In test [15] the test system is CP335. The test is described as above. As to conditions: P. falciparum in erythrocytes, SYBR Green DNA, 72 h; series mostly up to 12.8 µM. The method, boiled down: as §2
Test [16] concerns ICS. The test is described as above. As to conditions: P. falciparum in erythrocytes, SYBR Green DNA, 72 h; series mostly up to 28.7 µM. The method, boiled down: as §2
Test [17] has as its system JCK. Described as above. The note with it: P. falciparum in erythrocytes, SYBR Green DNA, 72 h; series mostly up to 28.7 µM. Summed up:
as §2

Test [18] in a line: S16 Schwann cell PMP22 intronic element firefly luciferase assay (AID 624032). Also: nearly all actives have a fitted effect of over 30% in size. The method, boiled down:
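Luciferase reporter of PMP22 intronic-element expression in stably transfected S16 rat Schwann cells, read by ONE-Glo luminescence after 24 h compound exposure at 37 C. Activity scaled between DMSO (0%) and positive-control PTC124; concentration-effect curves quality-classified.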

Test [19] relates to 7G8. The experiment in a line: qHTS profiling for inhibitors of Plasmodium falciparum proliferation (AID 504749). Also: nearly all actives have a fitted effect of over 60% in size. Also: potency is read from the fitted curve at half-maximal effect. The note with it: P. falciparum in erythrocytes, SYBR Green DNA, 72 h; series mostly up to 12.8 µM. The method, boiled down:
as §2

The target in test [20] is Cytochrome P450 1A2 (Homo sapiens) (UniProt P05177). As to the kind of experiment: p450-cyp1a2 (AID 410; calls by dose curve; also: potency is read from the fitted curve at half-maximal effect). Summed up: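 Human CYP1A2 (20nM) demethylated Luciferin-ME at its Km (100uM) in 100mM KPO4. After 10 min compound preincubation, NADPH regeneration ran the reaction 60 min at room temperature. Luciferin was read by luminescence, normalized to 57 uM furafylline.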

Records with an inconclusive call do not appear. Calls of active or inactive are those of the source. Unless noted, calls follow the shape of the dose curve; as a rule, active = well fitted curve in the direction sought with a large enough effect; inconclusive = small, poorly fitted or top-dose-only effect, or another doubt; inactive = no such curve, though single readings can be large; an effect the other way counts as inactive or inconclusive.

Sequence of Cytochrome P450 1A2 (Homo sapiens) (P05177 whole entry, looked up): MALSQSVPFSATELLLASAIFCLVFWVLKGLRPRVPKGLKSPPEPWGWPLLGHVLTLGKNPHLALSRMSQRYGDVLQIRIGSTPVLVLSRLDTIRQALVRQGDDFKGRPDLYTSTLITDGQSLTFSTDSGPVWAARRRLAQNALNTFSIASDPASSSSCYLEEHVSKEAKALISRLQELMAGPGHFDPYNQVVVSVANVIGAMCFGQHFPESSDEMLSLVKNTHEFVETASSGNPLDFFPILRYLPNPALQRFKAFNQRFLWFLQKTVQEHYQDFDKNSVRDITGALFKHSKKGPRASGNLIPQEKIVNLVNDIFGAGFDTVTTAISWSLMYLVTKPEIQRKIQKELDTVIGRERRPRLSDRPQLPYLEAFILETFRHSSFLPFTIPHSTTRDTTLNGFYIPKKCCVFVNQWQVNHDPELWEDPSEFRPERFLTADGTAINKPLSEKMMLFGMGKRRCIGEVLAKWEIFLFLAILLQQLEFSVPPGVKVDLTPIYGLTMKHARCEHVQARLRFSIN
Sequence of Cytochrome P450 2C19 (Homo sapiens) (P33261 whole entry, looked up): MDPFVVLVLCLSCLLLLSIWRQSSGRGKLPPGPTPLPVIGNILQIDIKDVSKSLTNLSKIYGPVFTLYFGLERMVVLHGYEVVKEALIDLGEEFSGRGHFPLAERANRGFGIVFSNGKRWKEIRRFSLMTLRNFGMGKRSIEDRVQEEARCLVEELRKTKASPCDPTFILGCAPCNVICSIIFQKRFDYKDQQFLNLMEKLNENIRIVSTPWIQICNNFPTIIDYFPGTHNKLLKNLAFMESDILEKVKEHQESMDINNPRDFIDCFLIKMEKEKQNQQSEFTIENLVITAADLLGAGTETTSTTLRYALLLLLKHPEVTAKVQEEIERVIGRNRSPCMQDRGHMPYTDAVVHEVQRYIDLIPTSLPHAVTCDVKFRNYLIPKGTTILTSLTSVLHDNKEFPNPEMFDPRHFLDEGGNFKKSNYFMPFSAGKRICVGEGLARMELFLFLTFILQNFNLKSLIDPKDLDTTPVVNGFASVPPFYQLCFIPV

In the case of `CN(C)[C@@H]1C(=O)C(C(N)=O)=C(O)[C@]2(O)C(=O)C3=C(O)c4c(O)cccc4[C@@](C)(O)[C@@H]3C[C@@H]12`, the Potency result in [1] and in [2] was “inactive” throughout.

For `CN(C)C1C(=O)C(C(N)=O)=C(O)[C@@]2(O)C(=O)C3=C(O)c4c(O)ccc(Cl)c4[C@](C)(O)C3CC12` (stereo partly specified), the Potency result in test [3] and in test [4] was “inactive” throughout. Further, the Potency in test [2] was 282 µM (active).

Consider `COC(=O)[C@@]12OC[C@]34[C@H]([C@@H](O)[C@@H]1O)[C@@]1(C)CC(=O)C(O)=C(C)[C@@H]1C[C@H]3OC(=O)[C@H](OC(=O)/C=C(\C)C(C)C)[C@@H]24`, for which the Potency in test [5] was 0.127 µM (active).

Take `N#CC(O[C@@H]1O[C@H](CO[C@@H]2O[C@H](CO)[C@@H](O)[C@H](O)[C@H]2O)[C@@H](O)[C@H](O)[C@H]1O)c1ccccc1` (stereo partly specified): the molecule was called inactive in test [6], in test [7], in test [8] and in test [9].

Consider `C=C(C)[C@@H]1CCC(C)=C[C@H]1c1c(O)cc(CCCCC)cc1O`, for which the molecule was called inactive in [6], in test [7], in test [8] and in [9].

As to `CCCCCCC(C)(C)c1cc(O)c2c(c1)OC(C)(C)C1CC=C(CO)C[C@H]21` (stereo partly specified), the Potency result in [5] is “inactive”.

On to `CCC1/C=C/C=CCC(C)C(O)[C@@](C)(O)C(=O)C(C)C(O)C(C)C(=O)C(C)C(O)C(C)C=CC(=O)O[C@H]2C(C)C(CC1)O[C@]1(CCC(C)C(CC(C)O)O1)C2C` (stereo partly specified), for which the Potency entry in test [3] and in test [4] was “inactive” throughout.

As to `Oc1ccc2c3c1O[C@H]1[C@@H](O)CC[C@@]4(O)C(C2)N(CC2CCC2)CCC314` (stereo partly specified), the Potency entry in [10], in test [11], in test [12], in test [13], in test [14] and in [15] was “inactive” throughout. The Potency entry in test [16] and in test [17] was “inactive” in each case.

For the molecule `CC(C)(O)C1C2OC(=O)C1[C@]1(O)C[C@H]3O[C@]34C(=O)O[C@H]2[C@]14C` (stereo partly specified) (tested in a mixture with another compound), the Potency entry in test [18], in test [19], in test [11], in [12], in test [13] and in test [14] was “inactive” in each case. Moreover, the Potency entry in [15], in [16] and in test [17] was “inactive” in each case.

Consider `CC[C@@H](CO)NC(=O)[C@H]1C=C2c3cccc4c3c(cn4C)C[C@H]2N(C)C1`, for which the Potency in [1] was 0.126 µM (active).

Consider `CCCN(CCC)C(=O)Cc1c(-c2ccc(Cl)cc2)nc2c(Cl)cc(Cl)cn12`, for which the Potency result in test [20] was “inactive”.

For the molecule `COc1cc(C=C(C#N)C#N)cc(O)c1O`, the Potency in test [20] was 12.6 µM (active).

For the molecule `CCCC[N+]1(C)C2CC(OC(=O)C(CO)c3ccccc3)CC1C1OC12` (stereo unspecified), the Potency entry in [10], in test [18], in test [19], in test [11], in [12] and in test [13] was “inactive” throughout. The Potency result in test [14], in test [15], in test [16] and in test [17] was “inactive” throughout.

Consider `CCN(CC)C(=O)N[C@@H]1C[C@@H]2c3cccc4[nH]cc(c34)C[C@H]2N(C)C1`, for which the Potency result in test [10] and in [18] was “inactive” throughout. In [19], the Potency is 4.47 µM (active).

As to `NCC#Cc1ccccc1`, in [20], the Potency was 3.16 µM (active).
